From PubChem BioAssay (EPA / NIEHS)
“And” between values parts separate entries of the source, which are not always exact repeats. Equal entries are not always repeated. The source made the active and inactive calls. The calls were made as follows: active = hit-call score of the fitted dose curve at least 0.9, where 1 is the maximum; inactive = score below 0.9.

Assay: BSK_3C_uPAR: BioMAP Diversity Plus: 3C Assay for Urokinase-type plasminogen activator receptor (uPAR) Biomarker Activity (AID 2282998)
Settings: BioMAP 3C HUVEC, uPAR biomarker ELISA; actives raise or lower the signal
Description: BSK_3C is a cell-based, multiplexed-readout assay that uses umbilical vein endothelium, a human vascular primary cell, with measurements taken at 24 hours after chemical dosing in a 96-well plate.BSK_3CAR is an assay component measured in the BSK_3C assay. It measures uPAR antibody related to regulation of gene expression using ELISA technology.Data from the assay component BSK_3CAR was analyzed into 1 assay endpoint. This assay endpoint, BSK_3CAR, was analyzed with bidirectional fitting relative to DMSO as the negative control and baseline of activity. Using a type of binding reporter, gain or loss-of-signal activity can be used to understand changes in the signaling as they relate to the gene PLAUR. Furthermore, this assay endpoint can be referred to as a primary readout, because this assay has produced multiple assay endpoints where this one serves a signaling function. To generalize the intended target to other relatable targets, this assay endpoint is annotated to the cytokine intended target family, where the subfamily is plasmogen activator.
The levels of cell surface (or secreted, indicated by the prefix "s") biomarker endpoints were measured by ELISA. Overt cytotoxicity to cells in confluent adherent cultures (all systems other than the BT system) was assessed by measuring total protein levels using sulforhodamine B (SRB) staining in parallel cultures at the time of biomarker measurements, indicated as SRB endpoints. For proliferation assays for adherent cell types, individual cell types are cultured at sub-confluence and relative cell numbers quantified by SRB staining at time points optimized for each system (48 h: 3C and CASM3C systems; 72 h: BT and HDF3CGF systems; 96 h: SAg system). SRB was performed by staining cells with 0.1% SRB after fixation with 10% TCA and reading wells at 560 nm.Viability and proliferation of PBMC (T cells) was quantified by Alamar Blue reduction for the SAg and BT systems. For PBMC viability (referred to as PBMC Cytotoxicity within the assay endpoint names), cells were plated (75,000/well in a 96-well plate) and then chemical samples added for 1 h before addition of activators, SEB and TSST-1 (20 ng/mL final concentration each). Cells were incubated for 90 h. Then, Alamar Blue (20 uL/well) (Invitrogen, Cat DAL1100) was added for 6 h, and the plates were read with a fluorescence microplate reader at 546/580 nm (excitation/emission). For PBMC proliferation, cells were plated and activated as above but incubated for only 16 h prior to addition of Alamar Blue. Plates were read after 6 h.

AC50, active:
O=C(CC(=O)C(F)(F)C(F)(F)C(F)(F)F)c1cccs1 46.7 µM and 30 µM
O=C1c2ccc(O)c(O)c2C(=O)c2c(O)ccc(O)c21 8.14 µM
NC(=NCCCCCCN=C(N)/N=C(\N)Nc1ccc(Cl)cc1)/N=C(\N)Nc1ccc(Cl)cc1 2.61 µM
O=C(O)C(F)(F)OC(F)(F)C(F)(F)OC(F)(F)C(F)(F)OC(F)(F)C(F)(F)C(F)(F)C(F)(F)F 21.3 µM and 23 µM
Oc1c(Cl)cc(Cl)cc1Sc1cc(Cl)cc(Cl)c1O 3.97 µM and 7.82 µM
O=C(CCCN1CCC(O)(c2ccc(Cl)cc2)CC1)c1ccc(F)cc1 20 µM
CCCCCCCCCCCCCCCCCC[N+](C)(C)Cc1ccccc1 0.35 µM
O=C1OC2(c3ccccc31)c1cc(I)c(O)c(I)c1Oc1c2cc(I)c(O)c1I 5.04 µM
C=CC(C)(CCC=C(C)C)OC(C)=O (stereo not given) 31.5 µM
CN(C)c1ccc(C(=C2C=CC(=[N+](C)C)C=C2)c2ccccc2)cc1 0.0141 µM
CCCCCc1ccc(O)cc1 13.8 µM
N=C(N)c1ccc(OCCCCCOc2ccc(C(=N)N)cc2)cc1 7.78 µM

outcome, inactive:
Cc1ccc(N=Nc2c(O)ccc3ccccc23)c(C)c1
Cc1cccc2c1ccc1ccccc12
CCCCC=O
CCCCCCCCCCCCCCC
C=CC(=O)OCCC(F)(F)C(F)(F)C(F)(F)C(F)(F)C(F)(F)C(F)(F)C(F)(F)C(F)(F)F
O=C(O)CCC(F)(F)C(F)(F)C(F)(F)C(F)(F)C(F)(F)C(F)(F)F
O=C(c1ccccc1)c1ccccc1
CC(C)(C)c1ccc(O)c(O)c1
CCOC(=O)CN[C@@H](C(=O)N1CC[C@H]1C(=O)NCc1ccc(/C(N)=N/O)cc1)C1CCCCC1
CS(=O)(=O)c1ccc([C@@H](CC2CCCC2)C(=O)Nc2cnccn2)cc1Cl
O=C(O)CCC(F)(F)C(F)(F)C(F)(F)C(F)(F)C(F)(F)F
COc1cc(OC)nc(NC(=O)NS(=O)(=O)Nc2ccccc2C(=O)N(C)C)n1
COc1cccc(O)c1
CN(Cc1cnc2nc(N)nc(N)c2n1)c1ccc(C(=O)N[C@@H](CCC(=O)O)C(=O)O)cc1
COCN(COC)c1nc(N(COC)COC)nc(N(COC)COC)n1
CCCCC(CC)C(=O)OCCOCCOCCOCCOC(=O)C(CC)CCCC (stereo not given)
OCC(F)(F)C(F)(F)C(F)(F)C(F)(F)C(F)(F)C(F)(F)C(F)(F)C(F)(F)C(F)(F)C(F)(F)C(F)(F)F
CC1=NN(c2ccccc2)C(=O)C1
O=C1NS(=O)(=O)c2ccccc21
CCCCCCCCCCCCOS(=O)(=O)O
O=C(NCc1ncc(C(F)(F)F)cc1Cl)c1c(Cl)cccc1Cl
CC(=O)Nc1ccc(O)cc1
O=P(O)(O)CCC(F)(F)C(F)(F)C(F)(F)C(F)(F)C(F)(F)C(F)(F)C(F)(F)C(F)(F)F
C[C@]12CC[C@@H]3c4ccc(O)cc4CC[C@H]3[C@@H]1C[C@@H](O)[C@@H]2O
COC1=CC(=O)C[C@@H](C)[C@]12Oc1c(Cl)c(OC)cc(OC)c1C2=O
CCCCCCCCCCCC
CC[N+](CC)(CC)Cc1ccccc1
Cc1ccc(C(=O)c2ccccc2)cc1
